# Source: PMC5540273 (PLoS ONE, 2017)
# Tested on: BTK
# Settings: concentration: 1 μM, replicates: in singlicate; n = 1
# 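Also: KINOMEscan kinase panel screen.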
row,Structure (SMILES),%Inh [%]
1,COc1cccc2c(-c3ccncc3)c(-c3ccc(F)cc3)nn12 [GW468513],0
2,COc1cccc(NC(=O)NCCNc2ccnc(Nc3ccc(F)cc3)n2)c1 [GSK1379879],0
3,Cn1cc(-c2ccc3c(c2)CCN3C(=O)Cc2cc(F)cc(F)c2F)c2c(N)ncnc21 [GSK2634140],0
4,CN(C)CCOc1ccc(-c2cc(-c3ccc(Cl)c(O)c3)c(-c3ccncc3)[nH]2)cc1.Cl.Cl [SB-684387],0

# Tested on: BUB1
# Settings: concentration: 1 μM, replicates: in singlicate; n = 1
row,Structure (SMILES),%Inh [%]
1,COc1cc(Nc2nccc(N3CCC(NS(=O)(=O)c4ccc(NC(C)=O)cc4)CC3)n2)cc(OC)c1OC [GSK1379825],48
2,Cc1cc(-c2ccnc(Nc3cccc(C#N)c3)n2)cc(C)c1O [GSK1440913],52
3,Cc1ccc(C)c(NC(=O)Nc2ccc(C)c(-c3ccc(C(=O)Nc4ccncc4)cc3)c2)c1 [GSK1398473],4
4,CN(C)CCNS(=O)(=O)c1ccc(-c2ccnc3[nH]ccc23)cc1 [GSK977620],29
5,O=C(Nc1n[nH]c2nc(-c3cccc(O)c3)ccc12)C1CC1 [SB-711805],0
6,COc1cccc(C2=C(Nc3cccc(O)c3)C(=O)NC2=O)c1 [SB-390771],42
7,CSc1ccc(NC2=C(c3ccc(Cl)cc3)C(=O)NC2=O)cc1 [SB-317658],0
8,Cc1ccc(O)cc1Nc1ccnc2cc(-c3ccc(CN4CCCCC4)o3)ccc12 [GW557777],0
9,Fc1cc(Cl)ccc1Nc1ccnc2cc(-c3ccc(CN4CCOCC4)o3)ccc12 [GW560109],25
10,COC(=O)Nc1nc2ccc(Oc3ccc(NC(=O)Nc4cc(C(F)(F)F)ccc4F)cc3)cc2[nH]1.Cl [GW654607],13
11,CN(c1ccc(NC(=O)N2CCN(CCCN3CCOCC3)CC2)cc1)c1ccnc(Nc2ccc(CS(C)(=O)=O)cc2)n1.Cl [GW830899],0
12,CCn1c(-c2nonc2N)nc2c(-c3ccccc3)ncc(OCCCN)c21.O=C(O)C(F)(F)F.O=C(O)C(F)(F)F [GSK260205],96.2
13,COc1cc(Nc2nccc(N3CCC(NC(=O)Nc4ccc5c(c4)OCO5)C3)n2)cc(OC)c1OC (centres unmarked) [GSK1379766],43
14,Cc1ccc(NC(=O)c2ccnc(N3CCCCC3)c2)cc1-c1ccc(C(=O)NCC2CC2)cc1 [GW775610],0
15,COC(=O)Nc1nc2ccc(Oc3ccc(CC(=O)Nc4cc(C(F)(F)F)ccc4F)cc3)cc2[nH]1 [GW680903],63
16,COc1ccc(NC(=O)c2ccoc2)cc1-c1ccc(C(=O)NCC2CC2)cc1 [GW810437],2
17,Cc1cccc(Nc2nc(NCCN)ncc2C(N)=O)c1 [GSK1292139],66
18,Cl.N#CCc1ccc(Nc2nccc(Nc3ccc(Oc4ccccc4)cc3)n2)cc1 [GW639905],0
19,Fc1cc(Cl)ccc1Nc1ccnc2cc(-c3ccc(CN4CCSCC4)o3)ccc12 [GW560106],38

row,Structure (SMILES),%Inh [%]
1,NCCC(NC(=O)c1cc(Br)c(-c2ccnc3[nH]ccc23)s1)c1ccccc1.O=C(O)C(F)(F)F.O=C(O)C(F)(F)F (centres unmarked) [GSK1307810],68
2,O=C(O)C(F)(F)F.O=c1[nH]ccc2nc(N[C@@H]3CCNC3)nc(Nc3ccc4c(c3)S(=O)(=O)CC4)c12 [GSK2181306],90.5
3,Cc1ccccc1CC(=O)N1CCc2cc(-c3cn(C)c4ncnc(N)c34)ccc21 [GSK2603346],10
4,CCNC(=O)/C=C/c1n[nH]c2cc(Sc3ccccc3C(=O)NC)ccc12,48
5,Nc1ncc(-c2ccc3nccc(-c4ccncc4)c3c2)cc1S(=O)(=O)N1CCCCC1 [GSK1693850],13
6,CS(=O)(=O)c1cccc(CNc2nc(Nc3ccc4c(c3)CCC(=O)N4)ncc2C(F)(F)F)c1,0
7,COc1ccc(C)c(Nc2ccnc(Nc3ccc(-c4cnc[nH]4)cc3)n2)c1.Cl [GW784041],0
8,O=C(O)C(F)(F)F.O=c1[nH]ccc2nc(N[C@@H]3CCNC3)nc(Nc3cc(Cl)cc(Cl)c3)c12 [GSK2188764],99.2
9,Cl.Cl.NC(CNC(=O)c1cc(Br)c(-c2ccnc3[nH]ccc23)s1)c1ccccc1 (centres unmarked) [GSK1322949],77
10,COC(=O)Nc1nc2cc(Oc3ccc(NC(=O)Nc4cccc(SC)c4)cc3)ccc2[nH]1.Cl [GW697999],44
11,CCOc1nccc(-c2c(-c3ccc(F)cc3)ncn2C2CCNCC2)n1 [SB-249175],27
12,Cl.Cl.NCC(NC(=O)c1cc(-c2cccnc2)c(-c2ccnc3[nH]ccc23)s1)c1ccccc1 (centres unmarked) [GSK1323434],77
13,Nc1ncnc2scc(-c3ccc(NC(=O)Cc4cc(F)ccc4F)cc3)c12.O=C(O)C(F)(F)F [SB-731254-M],0
14,Cn1cc(-c2ccc3c(c2)CCN3C(=O)Cc2cc(F)cc(C(F)(F)F)c2)c2c(N)ncnc21 [GSK2635225],11
15,COc1cccc2c(-c3ccncc3)c(-c3ccc(F)cc3)nn12 [GW468513],90
16,COc1cccc(NC(=O)NCCNc2ccnc(Nc3ccc(F)cc3)n2)c1 [GSK1379879],58
17,Cn1cc(-c2ccc3c(c2)CCN3C(=O)Cc2cc(F)cc(F)c2F)c2c(N)ncnc21 [GSK2634140],9
18,CN(C)CCOc1ccc(-c2cc(-c3ccc(Cl)c(O)c3)c(-c3ccncc3)[nH]2)cc1.Cl.Cl [SB-684387],83
